Legend:
Experiment in all cases: log2 ratio of Biotin-Ahx-Ub-VS probe labelling (fragment/DMSO); higher = less target engagement (more negative = stronger competition), active = hit call of the paper (q ≤ 0.05, log2 ratio ≤ -1)
Conditions in all cases: compound concentration: 200 uM; treatment time: 3 h
ALG13 = target: T1, ALG13 (UniProt Q9NP73)
T1 sequence (whole entry): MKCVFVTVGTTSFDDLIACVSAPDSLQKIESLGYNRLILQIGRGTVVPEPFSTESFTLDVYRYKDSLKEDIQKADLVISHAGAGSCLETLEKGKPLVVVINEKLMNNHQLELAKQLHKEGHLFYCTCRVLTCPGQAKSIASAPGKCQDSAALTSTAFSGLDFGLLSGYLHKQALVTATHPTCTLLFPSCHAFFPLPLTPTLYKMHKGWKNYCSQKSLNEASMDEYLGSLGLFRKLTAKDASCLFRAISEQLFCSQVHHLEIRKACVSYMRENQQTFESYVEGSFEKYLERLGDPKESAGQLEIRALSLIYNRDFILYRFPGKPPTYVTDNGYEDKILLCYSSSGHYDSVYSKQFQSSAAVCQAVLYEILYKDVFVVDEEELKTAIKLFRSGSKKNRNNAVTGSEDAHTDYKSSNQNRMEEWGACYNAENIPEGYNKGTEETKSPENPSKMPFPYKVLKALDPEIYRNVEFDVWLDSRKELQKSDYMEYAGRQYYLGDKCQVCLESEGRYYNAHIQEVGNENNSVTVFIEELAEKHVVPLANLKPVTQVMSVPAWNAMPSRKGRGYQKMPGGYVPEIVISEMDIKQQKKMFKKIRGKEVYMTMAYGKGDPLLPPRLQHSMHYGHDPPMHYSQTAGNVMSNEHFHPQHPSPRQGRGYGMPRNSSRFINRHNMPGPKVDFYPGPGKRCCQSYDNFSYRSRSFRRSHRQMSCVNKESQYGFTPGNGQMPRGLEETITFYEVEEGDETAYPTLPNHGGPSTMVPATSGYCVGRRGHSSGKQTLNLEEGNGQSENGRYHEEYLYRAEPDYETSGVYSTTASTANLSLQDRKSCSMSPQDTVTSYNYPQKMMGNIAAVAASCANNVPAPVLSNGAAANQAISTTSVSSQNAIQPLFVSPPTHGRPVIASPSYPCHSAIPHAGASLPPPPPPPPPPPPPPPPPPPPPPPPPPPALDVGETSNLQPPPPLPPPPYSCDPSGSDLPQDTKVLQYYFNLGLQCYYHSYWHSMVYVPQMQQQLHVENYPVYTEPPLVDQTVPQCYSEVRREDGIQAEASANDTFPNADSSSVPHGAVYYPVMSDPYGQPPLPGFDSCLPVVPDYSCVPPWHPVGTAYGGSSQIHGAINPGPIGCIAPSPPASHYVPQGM
How it was run: (§1)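 Triplicate samples of HEK293T lysate, 495 µg each, received fragment at 200 µM or vehicle for 3 h, followed by Biotin-Ahx-Ub-VS (0.5 µM final) for 1 h. After NeutrAvidin enrichment of labelled DUBs and LysC/trypsin digestion, peptides were run by diaPASEF LC-MS/MS. The values are average log2 fragment/vehicle ratios from global-median-normalised Spectronaut label-free quantities, tested by unpaired t-test on proteins having ≥2 unique peptides.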

ATXN3 = ATXN3 (UniProt P54252)
Sequence of ATXN3 (P54252 whole entry): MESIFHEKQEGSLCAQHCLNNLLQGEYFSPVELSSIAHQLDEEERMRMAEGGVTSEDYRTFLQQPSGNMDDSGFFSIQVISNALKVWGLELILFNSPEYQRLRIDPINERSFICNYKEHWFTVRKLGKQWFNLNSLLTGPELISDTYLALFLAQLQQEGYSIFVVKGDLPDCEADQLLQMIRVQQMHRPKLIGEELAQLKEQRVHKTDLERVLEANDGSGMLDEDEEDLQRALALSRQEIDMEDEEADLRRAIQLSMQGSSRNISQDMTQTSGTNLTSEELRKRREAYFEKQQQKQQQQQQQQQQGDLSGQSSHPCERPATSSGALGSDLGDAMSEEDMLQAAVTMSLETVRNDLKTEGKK
How it was run: as §1

BAP1 = target: T2, BAP1 (UniProt Q92560)
T2 sequence (whole entry): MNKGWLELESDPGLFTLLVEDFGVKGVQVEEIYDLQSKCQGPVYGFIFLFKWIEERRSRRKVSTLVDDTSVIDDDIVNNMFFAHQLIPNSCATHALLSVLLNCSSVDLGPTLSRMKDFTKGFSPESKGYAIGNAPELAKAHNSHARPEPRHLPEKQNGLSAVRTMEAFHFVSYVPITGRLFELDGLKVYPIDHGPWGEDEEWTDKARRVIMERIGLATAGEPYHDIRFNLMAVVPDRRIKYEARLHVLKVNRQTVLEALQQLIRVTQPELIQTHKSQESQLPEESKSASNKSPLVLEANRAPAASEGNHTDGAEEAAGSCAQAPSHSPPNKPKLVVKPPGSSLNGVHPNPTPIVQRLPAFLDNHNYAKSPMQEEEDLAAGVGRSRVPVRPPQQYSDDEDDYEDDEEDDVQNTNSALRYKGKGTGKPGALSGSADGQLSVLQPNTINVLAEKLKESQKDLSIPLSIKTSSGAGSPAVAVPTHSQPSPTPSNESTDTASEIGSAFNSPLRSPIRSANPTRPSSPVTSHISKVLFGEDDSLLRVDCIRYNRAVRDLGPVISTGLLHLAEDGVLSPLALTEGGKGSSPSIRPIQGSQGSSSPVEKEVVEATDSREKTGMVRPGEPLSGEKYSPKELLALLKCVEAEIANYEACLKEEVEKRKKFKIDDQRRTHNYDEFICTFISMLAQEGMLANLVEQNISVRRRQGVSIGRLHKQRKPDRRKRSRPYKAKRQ
How it was run: as §1

EIF3F = EIF3F (UniProt O00303)
Sequence of EIF3F (O00303 whole entry): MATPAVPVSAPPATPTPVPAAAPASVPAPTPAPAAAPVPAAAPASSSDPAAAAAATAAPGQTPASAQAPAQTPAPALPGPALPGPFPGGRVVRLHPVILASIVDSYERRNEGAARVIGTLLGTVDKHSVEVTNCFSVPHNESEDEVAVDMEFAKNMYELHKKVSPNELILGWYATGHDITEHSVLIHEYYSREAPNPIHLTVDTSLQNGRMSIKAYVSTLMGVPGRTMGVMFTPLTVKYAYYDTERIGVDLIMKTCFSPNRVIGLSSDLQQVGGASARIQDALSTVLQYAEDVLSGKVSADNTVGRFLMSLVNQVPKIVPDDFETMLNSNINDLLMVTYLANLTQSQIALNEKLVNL
How it was run: as §1

EIF3H = EIF3H (UniProt O15372)
Sequence of EIF3H (O15372 whole entry): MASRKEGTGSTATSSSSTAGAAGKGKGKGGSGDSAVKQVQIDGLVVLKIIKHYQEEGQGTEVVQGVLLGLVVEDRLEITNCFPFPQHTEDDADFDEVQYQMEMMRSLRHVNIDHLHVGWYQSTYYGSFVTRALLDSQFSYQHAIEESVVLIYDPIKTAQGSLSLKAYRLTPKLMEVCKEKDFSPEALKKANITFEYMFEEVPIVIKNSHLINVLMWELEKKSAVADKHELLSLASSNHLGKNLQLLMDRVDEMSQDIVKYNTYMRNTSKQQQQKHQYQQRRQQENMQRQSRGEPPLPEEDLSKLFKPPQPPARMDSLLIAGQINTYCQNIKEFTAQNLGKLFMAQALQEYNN
How it was run: as §1

FAM105A = target: T3, FAM105A (UniProt Q9NUU6)
T3 sequence (whole entry): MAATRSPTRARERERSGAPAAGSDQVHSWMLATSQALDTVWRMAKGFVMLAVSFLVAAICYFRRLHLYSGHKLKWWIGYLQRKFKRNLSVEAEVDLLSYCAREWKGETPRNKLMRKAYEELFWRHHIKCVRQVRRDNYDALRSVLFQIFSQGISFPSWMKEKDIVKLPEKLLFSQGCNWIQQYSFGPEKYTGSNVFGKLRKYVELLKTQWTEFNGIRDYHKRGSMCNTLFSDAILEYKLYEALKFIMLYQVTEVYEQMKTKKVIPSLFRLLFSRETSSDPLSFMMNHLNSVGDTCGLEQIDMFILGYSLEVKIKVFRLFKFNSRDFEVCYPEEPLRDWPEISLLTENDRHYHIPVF
How it was run: as §1

OTUB1 = OTUB1 (UniProt Q96FW1)
Sequence of OTUB1 (Q96FW1 whole entry): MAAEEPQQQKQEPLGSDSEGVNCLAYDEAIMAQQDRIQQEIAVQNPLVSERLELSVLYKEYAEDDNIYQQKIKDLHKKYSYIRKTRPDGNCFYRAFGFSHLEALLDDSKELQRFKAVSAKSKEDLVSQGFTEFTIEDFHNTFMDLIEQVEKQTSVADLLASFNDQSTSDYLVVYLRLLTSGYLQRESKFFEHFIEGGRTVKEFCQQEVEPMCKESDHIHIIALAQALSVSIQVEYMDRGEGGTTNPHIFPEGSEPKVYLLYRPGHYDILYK
How it was run: as §1

OTUD4 = target: T4, OTUD4 (UniProt Q01804)
T4 sequence (whole entry): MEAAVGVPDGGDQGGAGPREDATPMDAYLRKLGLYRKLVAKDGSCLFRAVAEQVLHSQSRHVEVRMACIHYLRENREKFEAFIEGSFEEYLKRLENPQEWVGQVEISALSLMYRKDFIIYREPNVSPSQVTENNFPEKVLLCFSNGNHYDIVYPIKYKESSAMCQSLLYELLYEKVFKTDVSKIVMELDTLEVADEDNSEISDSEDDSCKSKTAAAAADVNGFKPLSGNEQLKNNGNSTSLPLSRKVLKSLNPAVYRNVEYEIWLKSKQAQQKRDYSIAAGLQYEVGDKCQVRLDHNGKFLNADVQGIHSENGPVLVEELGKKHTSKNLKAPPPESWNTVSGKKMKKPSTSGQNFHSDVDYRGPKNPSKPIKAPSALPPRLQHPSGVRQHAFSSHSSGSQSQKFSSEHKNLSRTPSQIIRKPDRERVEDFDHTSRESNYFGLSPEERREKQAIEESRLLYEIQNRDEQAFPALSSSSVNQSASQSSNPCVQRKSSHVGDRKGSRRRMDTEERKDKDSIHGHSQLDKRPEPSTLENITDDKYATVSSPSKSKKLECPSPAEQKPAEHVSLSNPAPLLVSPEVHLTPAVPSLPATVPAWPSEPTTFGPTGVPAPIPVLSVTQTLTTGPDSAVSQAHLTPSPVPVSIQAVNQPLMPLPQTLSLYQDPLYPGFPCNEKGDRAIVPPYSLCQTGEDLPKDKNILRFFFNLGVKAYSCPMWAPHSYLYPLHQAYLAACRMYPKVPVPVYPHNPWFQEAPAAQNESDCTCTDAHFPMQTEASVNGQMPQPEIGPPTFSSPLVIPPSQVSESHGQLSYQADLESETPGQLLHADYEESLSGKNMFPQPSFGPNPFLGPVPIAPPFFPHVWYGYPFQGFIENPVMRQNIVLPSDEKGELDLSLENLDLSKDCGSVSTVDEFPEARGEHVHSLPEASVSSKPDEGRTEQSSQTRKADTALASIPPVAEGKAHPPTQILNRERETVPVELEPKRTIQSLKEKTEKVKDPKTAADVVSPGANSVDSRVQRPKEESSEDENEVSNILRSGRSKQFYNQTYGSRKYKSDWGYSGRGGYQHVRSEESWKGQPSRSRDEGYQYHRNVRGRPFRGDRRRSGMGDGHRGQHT
How it was run: as §1

OTUD5 = target: T5, OTUD5 (UniProt Q96G74)
T5 sequence (whole entry): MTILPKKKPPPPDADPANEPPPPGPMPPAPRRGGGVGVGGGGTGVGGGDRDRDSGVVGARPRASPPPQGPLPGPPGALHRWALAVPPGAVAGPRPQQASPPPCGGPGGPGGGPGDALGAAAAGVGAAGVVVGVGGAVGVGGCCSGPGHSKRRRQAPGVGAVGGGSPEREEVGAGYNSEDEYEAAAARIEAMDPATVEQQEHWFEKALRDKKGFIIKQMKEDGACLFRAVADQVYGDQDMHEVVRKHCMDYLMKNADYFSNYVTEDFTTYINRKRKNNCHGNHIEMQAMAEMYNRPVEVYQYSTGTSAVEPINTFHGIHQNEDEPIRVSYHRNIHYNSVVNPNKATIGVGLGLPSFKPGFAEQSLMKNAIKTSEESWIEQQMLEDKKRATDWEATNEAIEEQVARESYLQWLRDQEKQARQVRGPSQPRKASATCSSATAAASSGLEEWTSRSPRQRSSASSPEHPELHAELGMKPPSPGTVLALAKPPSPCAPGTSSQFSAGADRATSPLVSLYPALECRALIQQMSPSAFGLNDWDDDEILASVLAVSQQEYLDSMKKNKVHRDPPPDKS
How it was run: as §1

Measured: log2 ratio of Biotin-Ahx-Ub-VS probe labelling

O=C(CCl)N1CCC(C(O)c2ccc(F)cc2)CC1 (centres undefined)
inactive: ALG13 0.00454 | ATXN3 -0.475 | BAP1 -0.334 | EIF3F -0.0081 | EIF3H 0.17 | FAM105A -0.0782 | OTUB1 -0.215 | OTUD4 -0.0305 | OTUD5 -0.189

Reference: the supplement of paper PMC11732987, “Enantioselective OTUD7B fragment discovery through chemoproteomics screening and high-throughput optimisation” (Communications Chemistry, 2025)
